Records with an inconclusive call do not appear. Activity calls are given as the source filed them. The call rests on the fitted dose curve; in most records, active means well fitted inhibition curve with a large enough effect; inconclusive means small, poorly fitted or top-dose-only effect; inactive means flat fitted curve, though single readings scatter.
system: CP250; assay: qHTS profiling for inhibitors of Plasmodium falciparum proliferation (AID 504749);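 further: 0% = DMSO vehicle and full inhibition = artemisinin control; nearly all actives have a fitted effect of over 60% in size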; settings: P. falciparum in erythrocytes, SYBR Green DNA, 72 h; series mostly up to 28.7 µM; activity, negative = inhibition: at the top concentration
Summary of the method: (§1)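 Three-day growth assay of blood-stage parasites in erythrocytes (0.3% parasitemia, 2.5% hematocrit) at 37 C, 5% CO2, quantified by SYBR Green DNA staining after overnight detergent lysis.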

Row | Compound | activity, negative = inhibition
1 | COc1cc(S(C)=O)ccc1-c1nc2ncccc2[nH]1 (stereo not given) | 3.02% (inactive)
2 | CCOc1ccc(S(=O)(=O)O)c2cccnc12 | 4.26% (inactive)
3 | NC(=S)NS(=O)(=O)c1ccc(N)cc1 | 1.93% (inactive)
4 | C[C@]12CC[C@@H]3c4ccc(OC(=O)c5ccccc5)cc4CC[C@H]3[C@@H]1CC[C@@H]2O | 0.0332% (inactive)
5 | CC(CCc1ccc(O)cc1)NCC(O)c1ccc(O)cc1 (stereo not given) | 1.99% (inactive)
6 | FC(F)(F)C(F)(F)C(F)(F)C(F)(F)C(F)(F)C(F)(F)F | 6.99% (inactive)
7 | CN(C)CCOc1ccc(/C(=C(/CCCl)c2ccccc2)c2ccccc2)cc1 | -12.2% (inactive)
8 | CNC(=O)OCc1cccc(COC(=O)NC)n1 | 9.61% (inactive)
9 | NCC[C@H](O)C(=O)N[C@@H]1C[C@H](N)[C@@H](O[C@H]2O[C@H](CN)[C@@H](O)[C@H](O)[C@H]2O)[C@H](O)[C@H]1O[C@H]1O[C@H](CO)[C@@H](O)[C@H](N)[C@H]1O | 0.584% (inactive)
10 | NC(N)=O | 1.81% (inactive)
11 | CC1CCCCN1CCCOC(=O)c1ccccc1 (stereo not given) | -0.734% (inactive)
12 | COC(=O)CCC[N+](C)(C)C | 5.79% (inactive)
13 | COC(=O)CC[C@H](N)C(=O)O | 9.46% (inactive)
14 | O=C(OCc1ccccc1)c1ccc(O)cc1 | 3.35% (inactive)
15 | CC(C)(CO)[C@@H](O)C(=O)NCCC(=O)NCCSSCCNC(=O)CCNC(=O)[C@H](O)C(C)(C)CO | 2.15% (inactive)
16 | COC(=O)c1ccccc1O | -16.4% (inactive)
17 | OC[C@H]1O[C@@](CO)(O[C@H]2O[C@H](CO)[C@@H](O)[C@H](O)[C@H]2O)[C@@H](O)[C@@H]1O | 0.526% (inactive)
18 | Nc1nccs1 | -0.73% (inactive)
19 | c1ccc2ccccc2c1 | 3.42% (inactive)
20 | O=S(=O)(O)CCCS(=O)(=O)O | 7.39% (inactive)

Row | Compound | activity, negative = inhibition
21 | O=C1c2ccccc2C(=O)c2c1ccc(O)c2O | 2.54% (inactive)
22 | O=C(NNCNNC(=O)c1ccncc1)c1ccncc1 | -2.91% (inactive)
23 | [O]=[Bi][O]C(=O)[O][Bi]=[O] | 0.222% (inactive)
24 | C=CCN1CCCC1CNC(=O)c1cc(S(N)(=O)=O)cc(OC)c1OC (stereo not given) | 2.34% (inactive)
25 | CC(C)[C@H](N)C(=O)OCC(CO)OCn1cnc2c(=O)[nH]c(N)nc21 (stereo not given in full) | 5.6% (inactive)
26 | CCCCCCCCCCCCCCCCCC(=O)OC[C@@H](O)[C@H]1OC[C@H](O)[C@H]1O | -10.1% (inactive)
27 | CC(=O)[C@H]1CC[C@H]2[C@@H]3C=CC4=CC(=O)CC[C@@]4(C)[C@H]3CC[C@]12C | 0.254% [at 12.8 µM] (inactive)
28 | CCCC(=O)O | 0.244% (inactive)
29 | CC1(C)S[C@@H]2[C@H](NC(=O)C3(N)CCCCC3)C(=O)N2[C@H]1C(=O)O | 4.83% (inactive)
30 | CCCCCCCCCCCC(=O)OCC(O)CO (stereo not given) | 0.0961% (inactive)
31 | CCOc1ccc(NC(=S)Nc2ccc(OCC)cc2)cc1 | 15% (inactive)
32 | C[C@H](CCC(=O)O)[C@H]1CC[C@H]2[C@@H]3CC[C@@H]4C[C@H](O)CC[C@]4(C)[C@H]3C[C@H](O)[C@]12C | 6.08% (inactive)
33 | CC(C)(COP(=O)(O)OP(=O)(O)OC[C@H]1O[C@@H](n2cnc3c(N)ncnc32)[C@H](O)[C@@H]1OP(=O)(O)O)C(O)C(=O)NCCC(=O)NCCS (stereo not given in full) | 9.06% (inactive)
34 | O=C(CCCCCCCCCCCCC1CCCC1)Nc1ccc(S(=O)(=O)c2ccc(NC(=O)CCCCCCCCCCCCC3CCCC3)cc2)cc1 | -0.274% (inactive)
35 | Nc1nc(=O)n([C@@H]2CS[C@H](CO)O2)cc1F | 5.01% (inactive)
36 | O=C(O)CCC/C=C\C[C@@H]1[C@@H](/C=C/[C@@H](O)COc2cccc(C(F)(F)F)c2)[C@H](O)C[C@@H]1O | -4.13% (inactive)
37 | Cc1c(Cl)cccc1Nc1ncccc1C(=O)O | 4.87% (inactive)
38 | CC(C)=CCC/C(C)=C/CC/C(C)=C/CC/C=C(\C)CC/C=C(\C)CCC=C(C)C | 3.15% (inactive)
39 | CC(=O)Nc1ccc(OC(C)=O)cc1 | 4.74% (inactive)
40 | CC(=O)N[C@@H]1C(O[C@H]2O[C@H](C(=O)O)C(O)[C@H](O)[C@H]2O)[C@H](O)[C@@H](CO)O[C@H]1O[C@@H]1C(C(=O)O)O[C@@H](O[C@H]2[C@H](O)[C@@H](CO)OC(O)[C@@H]2NC(C)=O)[C@H](O)[C@H]1O (stereo not given in full) | 9.18% (inactive)

system: CP252; assay: as above; settings: P. falciparum in erythrocytes, SYBR Green DNA, 72 h; series mostly up to 28.7 µM; activity, negative = inhibition: at the top concentration
Summary of the method: as §1

Row | Compound | activity, negative = inhibition
41 | COc1cc(S(C)=O)ccc1-c1nc2ncccc2[nH]1 (stereo not given) | 4.22% (inactive)
42 | CCOc1ccc(S(=O)(=O)O)c2cccnc12 | 4.43% (inactive)
43 | NC(=S)NS(=O)(=O)c1ccc(N)cc1 | 0.505% (inactive)
44 | C[C@]12CC[C@@H]3c4ccc(OC(=O)c5ccccc5)cc4CC[C@H]3[C@@H]1CC[C@@H]2O | 5.64% (inactive)
45 | CC(CCc1ccc(O)cc1)NCC(O)c1ccc(O)cc1 (stereo not given) | 5.39% (inactive)
46 | FC(F)(F)C(F)(F)C(F)(F)C(F)(F)C(F)(F)C(F)(F)F | 3.9% (inactive)
47 | CN(C)CCOc1ccc(/C(=C(/CCCl)c2ccccc2)c2ccccc2)cc1 | 0.263% (inactive)
48 | CNC(=O)OCc1cccc(COC(=O)NC)n1 | 4.23% (inactive)
49 | NCC[C@H](O)C(=O)N[C@@H]1C[C@H](N)[C@@H](O[C@H]2O[C@H](CN)[C@@H](O)[C@H](O)[C@H]2O)[C@H](O)[C@H]1O[C@H]1O[C@H](CO)[C@@H](O)[C@H](N)[C@H]1O | -2.08% (inactive)
50 | NC(N)=O | 4.3% (inactive)
51 | CC1CCCCN1CCCOC(=O)c1ccccc1 (stereo not given) | -15.6% (inactive)
52 | COC(=O)CCC[N+](C)(C)C | 10% (inactive)
53 | COC(=O)CC[C@H](N)C(=O)O | 4.96% (inactive)
54 | O=C(OCc1ccccc1)c1ccc(O)cc1 | 1.17% (inactive)
55 | CC(C)(CO)[C@@H](O)C(=O)NCCC(=O)NCCSSCCNC(=O)CCNC(=O)[C@H](O)C(C)(C)CO | 14.7% (inactive)
56 | COC(=O)c1ccccc1O | -3.86% (inactive)
57 | OC[C@H]1O[C@@](CO)(O[C@H]2O[C@H](CO)[C@@H](O)[C@H](O)[C@H]2O)[C@@H](O)[C@@H]1O | 2.54% (inactive)
58 | Nc1nccs1 | 6.55% (inactive)
59 | c1ccc2ccccc2c1 | -2.4% (inactive)
60 | O=S(=O)(O)CCCS(=O)(=O)O | 7.45% (inactive)

Row | Compound | activity, negative = inhibition
61 | O=C1c2ccccc2C(=O)c2c1ccc(O)c2O | 8% (inactive)
62 | O=C(NNCNNC(=O)c1ccncc1)c1ccncc1 | 7.96% (inactive)
63 | [O]=[Bi][O]C(=O)[O][Bi]=[O] | -8.56% (inactive)
64 | C=CCN1CCCC1CNC(=O)c1cc(S(N)(=O)=O)cc(OC)c1OC (stereo not given) | 0.732% (inactive)
65 | CC(C)[C@H](N)C(=O)OCC(CO)OCn1cnc2c(=O)[nH]c(N)nc21 (stereo not given in full) | 5.6% (inactive)
66 | CCCCCCCCCCCCCCCCCC(=O)OC[C@@H](O)[C@H]1OC[C@H](O)[C@H]1O | -5.95% (inactive)
67 | CC(=O)[C@H]1CC[C@H]2[C@@H]3C=CC4=CC(=O)CC[C@@]4(C)[C@H]3CC[C@]12C | -0.802% [at 12.8 µM] (inactive)
68 | CCCC(=O)O | 1.14% (inactive)
69 | CC1(C)S[C@@H]2[C@H](NC(=O)C3(N)CCCCC3)C(=O)N2[C@H]1C(=O)O | 3.58% (inactive)
70 | CCCCCCCCCCCC(=O)OCC(O)CO (stereo not given) | 3.59% (inactive)
71 | CCOc1ccc(NC(=S)Nc2ccc(OCC)cc2)cc1 | 3% (inactive)
72 | C[C@H](CCC(=O)O)[C@H]1CC[C@H]2[C@@H]3CC[C@@H]4C[C@H](O)CC[C@]4(C)[C@H]3C[C@H](O)[C@]12C | 7.85% (inactive)
73 | CC(C)(COP(=O)(O)OP(=O)(O)OC[C@H]1O[C@@H](n2cnc3c(N)ncnc32)[C@H](O)[C@@H]1OP(=O)(O)O)C(O)C(=O)NCCC(=O)NCCS (stereo not given in full) | 5.56% (inactive)
74 | O=C(CCCCCCCCCCCCC1CCCC1)Nc1ccc(S(=O)(=O)c2ccc(NC(=O)CCCCCCCCCCCCC3CCCC3)cc2)cc1 | 5.1% (inactive)
75 | Nc1nc(=O)n([C@@H]2CS[C@H](CO)O2)cc1F | 11.6% (inactive)
76 | O=C(O)CCC/C=C\C[C@@H]1[C@@H](/C=C/[C@@H](O)COc2cccc(C(F)(F)F)c2)[C@H](O)C[C@@H]1O | -3.06% (inactive)
77 | Cc1c(Cl)cccc1Nc1ncccc1C(=O)O | 3.66% (inactive)
78 | CC(C)=CCC/C(C)=C/CC/C(C)=C/CC/C=C(\C)CC/C=C(\C)CCC=C(C)C | 3.02% (inactive)
79 | CC(=O)Nc1ccc(OC(C)=O)cc1 | 4.16% (inactive)
80 | CC(=O)N[C@@H]1C(O[C@H]2O[C@H](C(=O)O)C(O)[C@H](O)[C@H]2O)[C@H](O)[C@@H](CO)O[C@H]1O[C@@H]1C(C(=O)O)O[C@@H](O[C@H]2[C@H](O)[C@@H](CO)OC(O)[C@@H]2NC(C)=O)[C@H](O)[C@H]1O (stereo not given in full) | 2.26% (inactive)

Reference: PubChem BioAssay (NCATS)
